Hits are enriched below; roughly 21% of the tested compounds scored in any of these assays.
TDP1 cell CPT: qHTS for Inhibitors of human tyrosyl-DNA phosphodiesterase 1 (TDP1): qHTS in cells in presence of CPT; chicken DT40 Tdp1-/-;hTDP1 cells + 20 nM CPT, ATP luminescence, 48 h; Potency, µM (doses to about 46.2 µM), usual class: inhibitors; actives 12% (n = 420,000); note: nearly all actives have a fitted effect of over 55% in size
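Chicken DT40 Tdp1-/- cells stably complemented with human TDP1 were seeded at 400 cells/well in medium containing 20 nM camptothecin, exposed to pin-transferred compounds, and grown at 37 °C for at least 48 hr. Viability was read as ATP luminescence.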
ELG1 DNA repair: qHTS screen for small molecules that inhibit ELG1-dependent DNA repair in human embryonic kidney (HEK293T) cells expressing luciferase-tagged ELG1; HEK293T ELG1-luciferase reporter, luminescence, 16 h; DNA damage induced by 5-fluorouridine; actives 2.3% (n = 330,000); Potency, µM (titrated, usually from 46.1 µM), hits mostly inhibitors; note: nearly all actives have a fitted effect of over 55% in size
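Overnight (16 hr) co-exposure of 2,000 cells/well to 5-fluorouridine and compound at 37 °C preceded detection. Luciferase was quantified via ONE-Glo luminescence; loss of signal denotes inhibition.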
IL-1B inflam inh: qHTS for Inhibitors of Inflammasome Signaling: IL-1-beta AlphaLISA Primary Screen | THP-1 LPS/ATP IL-1B secretion, AlphaLISA, 16 h; stronger effect = lower value | activity change, % at 57.5 µM | actives 4.7% (n = 360,000) | AID 743279, 2014; in the data active = activity change below about -50%; inconclusive = mostly about -30% to -49%
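Secreted IL-1B measured by AlphaLISA bead assay after 16 h compound exposure of THP-1 cells; compounds (final up to 57.5 uM) added 1 h before LPS (250 ng/mL) and ATP (1.25 mM) stimulation; lower signal means less secretion.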
TDP1 cell noCPT: qHTS for Inhibitors of human tyrosyl-DNA phosphodiesterase 1 (TDP1): qHTS in cells in absence of CPT; DT40 Tdp1-/- hTDP1 cells, no CPT, ATP luminescence, 48 h; actives 15% (n = 420,000); Potency, µM (titrated, usually from 46.2 µM), actives largely listed as inhibitors; note: nearly all actives have a fitted effect of over 55% in size
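Readout: luminescence from CellTiter-Glo after 30 min in the dark at RT. Cells: DT40 Tdp1-/- with stable hTDP1, 400/well. Exposure: compounds alone, ≥48 hr, 37 °C.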
Gal4-VP16 FLuc: VP16 counterscreen qHTS for inhibitors of ROR gamma transcriptional activity; Drosophila S2 Gal4-VP16 UAS-luciferase, luminescence, 20 h; Potency, µM (highest dose often 53.6 µM), most hits filed as inhibitors; actives 3.5% (n = 310,000); AID 2546, 2010;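 note: Gal4-VP16 expression switched on by copper sulfate through the metallothionein promoter; nearly all actives have a fitted effect of over 50% in size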
RORg inh: qHTS for inhibitors of ROR gamma transcriptional activity; Nuclear receptor ROR-gamma (Mus musculus), P51450; Drosophila S2 Gal4-RORgamma UAS-luciferase reporter, 20 h; Potency, µM (titrated, usually from 53.6 µM), actives largely listed as inhibitors; actives 5.4% (n = 310,000); AID 2551, 2010; note: nearly all actives have a fitted effect of over 60% in size
Target sequence (P51450 whole entry, looked up, the tested form may be a part): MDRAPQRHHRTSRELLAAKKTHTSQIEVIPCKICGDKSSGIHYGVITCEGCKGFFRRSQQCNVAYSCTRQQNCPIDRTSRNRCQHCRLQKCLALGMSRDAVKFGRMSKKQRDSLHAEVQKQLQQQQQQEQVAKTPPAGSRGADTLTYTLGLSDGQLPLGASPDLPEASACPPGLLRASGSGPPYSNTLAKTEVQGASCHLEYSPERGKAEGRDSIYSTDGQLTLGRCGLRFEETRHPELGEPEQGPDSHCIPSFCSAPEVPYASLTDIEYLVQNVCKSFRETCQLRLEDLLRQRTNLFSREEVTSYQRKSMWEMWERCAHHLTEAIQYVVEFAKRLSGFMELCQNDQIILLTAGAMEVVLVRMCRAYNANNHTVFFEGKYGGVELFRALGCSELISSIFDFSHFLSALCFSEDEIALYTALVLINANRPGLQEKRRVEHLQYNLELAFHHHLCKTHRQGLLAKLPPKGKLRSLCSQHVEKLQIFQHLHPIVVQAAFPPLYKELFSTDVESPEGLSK
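Stably transfected Drosophila Schneider cells are the test system, with ROR gamma fused to Gal4 and luciferase under UAS control; luminescence is read after 20 hr of 700 uM copper sulfate induction at ambient temperature.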
A number is an active result; – = inactive; ? = inconclusive; · = no result given; + = active, no number; [ ] = another dose, or the depositor's remark. Unless noted, calls come from the whole dose curve; as a rule, active = well fitted curve in the direction sought with a large enough effect; inconclusive = small, poorly fitted or top-dose-only effect, or another doubt; inactive = no such curve, though single readings can be large; an effect the other way counts as inactive or inconclusive.

SMILES | TDP1 cell CPT | ELG1 DNA repair | IL-1B inflam inh | TDP1 cell noCPT | Gal4-VP16 FLuc | RORg inh
CCCCN(CC)CCCNC(=O)C1CCN(c2nc3ccc(CC)cc3s2)CC1 | 12µM | · | · | 13µM | · | ·
Cc1ccc(C)c(N2CCN(C(=O)CC3Sc4ccccc4NC3=O)CC2)c1 (stereo unspecified) | 18.4µM | – | – | 16.4µM | – | ?
Cc1ccc(S(=O)(=O)N2CCN(C)CC2c2ccccc2)cc1 (stereo unspecified) | – | – | – | – | · | ·
CSc1ncccc1C(=O)N1CCC1(C)C(=O)NC(C)C (stereo unspecified) | – | · | – | – | · | ·
CNc1nc(NCc2ccccc2)c2ccccc2n1 | 13µM | – | · | 4.61µM | – | –
O=C(Nc1ccc2c(c1)OCCO2)c1c(F)c(F)c(F)c(F)c1F | 18µM | – | – | ? | – | –
COc1ccc(CN2CC(=O)N(c3ccc(C)cc3)C2=S)cc1OC | – | – | – | ? | – | –
O=C(CN1C(=O)CCc2cc(S(=O)(=O)N3CCOCC3)ccc21)NCc1ccccc1Cl | – | · | · | – | · | ·
CC1=NC(=O)C(N=Nc2ccccc2C(=O)O)N1c1ccccc1 (stereo unspecified) | 7.3µM | – | – | 13µM | – | –
Fc1cccc(Cl)c1C1Nc2cccc3cccc(c23)N1 | 23µM | – | – | 21µM | · | ·
Cc1ccc(SCC(=O)Nc2cccc(C)c2)cc1 | – | – | – | – | – | –
C=CC[C@@H](CC(=O)OC(C)(C)C)C(=O)OC[C@@H]1CCCN1C(=O)[C@@H](CC=C)CC(=O)N[C@H](CO)Cc1ccccc1 | 23.1µM | ? | – | ? | · | ·
COC(=O)c1ccc(NC(=O)CCc2c(C)nn(-c3ccc(N4CCCCC4)nn3)c2C)cc1 | 23µM | · | · | ? | · | ·
CC1CCc2c(C(=O)NCc3ccco3)csc2C1 (stereo unspecified) | ? | ? | -79 | 15µM | – | ?
COCCn1cnc2c1c(=O)[nH]c(=O)n2Cc1ccccc1 | – | – | – | – | – | –
Cc1ccc(NC(=O)CN2C(=O)C3C4C=CC(C4)C3C2=O)cc1S(=O)(=O)N(C)C (stereo unspecified) | ? | – | – | ? | – | –
N#Cc1cccc(C(=O)C(=O)N2CCN(C(=O)OCc3ccccc3)CC2)c1 | ? | · | – | 23µM | · | ·
Cc1cc(C)n(Cc2ccc(C(=O)Nc3cccc(Br)c3)o2)n1 | – | – | ? | ? | ? | ?
COC(=O)c1cc(C#N)c(N(C)Cc2ccccc2)nc1C | – | – | – | – | ? | ?
CCn1ccnc1CNCc1cn(-c2cc(C)ccc2C)nc1-c1ccccc1 | ? | – | – | ? | – | 14µM
O=C(COc1ccccc1)Nc1nc2c(s1)CCCC2 | ? | ? | – | ? | – | –
C=CCn1c(-c2cccc(S(=O)(=O)N(CC)CC)c2)n[nH]c1=S | – | – | – | – | – | ?
CCCCCCn1c(N2CCN(c3ccccc3)CC2)nc2c1c(=O)[nH]c(=O)n2C | 23µM | ? | ? | ? | – | –
Cc1nn(-c2ccccc2)c(C)c1/C=N/NC(=O)c1cc(C23CC4CC(CC(C4)C2)C3)[nH]n1 | ? | 16.4µM | – | ? | – | –
CCOC(=O)[C@]12CCC=C1N(Cc1ccc3c(c1)OCO3)C(=O)[C@H](CC(=O)NCCCCc1ccccc1)C2 | ? | · | -69 | 21µM | · | ·
SMILES | TDP1 cell CPT | ELG1 DNA repair | IL-1B inflam inh | TDP1 cell noCPT | Gal4-VP16 FLuc | RORg inh
CC(C)c1ccc(NC(=O)C(c2ccccc2)N(Cc2ccco2)C(=O)CC2NC(=O)NC2=O)cc1 (stereo unspecified) | – | ? | -56 | – | – | ?
Cc1nc2cnc(Oc3cccc(Cl)c3)nc2n(CCC#N)c1=O | – | · | · | ? | – | –
Cc1cnc2ccc(F)cc2c1 | – | · | – | ? | · | ·
COc1ccccc1C(=O)Nc1nc2cc3c(cc2s1)OCO3 | ? | ? | – | – | – | –
CCN(CC)S(=O)(=O)c1cc(NC(=O)C(CC(C)C)NC(N)=O)ccc1C (stereo unspecified) | – | – | – | – | – | –
CCN(CC)S(=O)(=O)c1cc(NC(=O)Cc2n[nH]c(=O)c3ccccc23)ccc1C | ? | 21µM | – | 13µM | – | ?
COc1ccc(/C=C/C(=O)Oc2cccc(/C=N/NC(=O)Cc3ccc(Br)cc3)c2)cc1 | ? | ? | – | ? | – | –
Cc1cc(C)c(S(=O)(=O)NCC(c2cccs2)S(=O)(=O)c2ccccc2)c(C)c1 (stereo unspecified) | 1.16µM | · | · | 4.11µM | · | ·
N/C(CSc1ccc(Cl)cc1)=N\S(=O)(=O)c1ccc(Cl)cc1 | – | – | – | – | – | –
Clc1ccccc1Cn1nnc2c(N3CCCC3)ncnc21 | ? | – | – | ? | – | –
CCCCCn1c(CN2CCN(c3cccc(Cl)c3)CC2)nc2c1c(=O)[nH]c(=O)n2C | 21µM | ? | – | ? | – | –
Cc1ccc(/C=N/NC(=O)c2cc(-c3ccccc3)nc3ccccc23)o1 | 18µM | – | – | 9.2µM | 7.1µM | 4µM
CCC(=O)N1CCC1(C)C(=O)Nc1cccc(OC)c1 (stereo unspecified) | – | · | – | – | · | ·
Cn1cc(Cl)c(-c2n[nH]c(=S)n2C2CCCCC2)n1 | – | – | – | – | ? | 6.3µM
Cc1nc(C(=O)N2CCc3c([nH]c4ccccc34)C2c2ccccn2)cs1 (stereo unspecified) | – | ? | – | – | – | –
CC(=O)c1nc2ccccc2n1CCc1ccccc1 | – | – | – | – | – | –
Cn1cc(C(=O)NCCN2CCN(c3cccc(Cl)c3)CC2)c2c3ccccc3n(C)c2c1=O | 26µM | ? | – | 15µM | – | –
Cn1cc([N+](=O)[O-])c(C(=O)Nc2ccc(-c3nc4ccccc4o3)cc2)n1 | – | – | -86 | – | – | –
CCOC(=O)[C@H]1[C@H]2COc3ccc(Br)cc3[C@@H]2N2C(=O)c3c(C)cc(C)cc3NC(=O)[C@@]12C | ? | – | ? | ? | · | ·
CCOC(=O)C1CCCC12Nc1cccc3cccc(c13)N2 (stereo unspecified) | 18µM | · | – | 15µM | · | ·
CC(/C=N/n1c(C2CCCCC2)n[nH]c1=S)=C\c1ccccc1 | ? | – | ? | ? | 10µM | 3.55µM
Cc1ccc(C(=O)Nc2ccc3c(c2)OCCO3)cc1 | ? | ? | ? | – | 10µM | 10µM
C[C@@H](N)C(=O)NC[C@H]1CC[C@H](C(=O)N[C@@H](Cc2ccccc2)C(=O)O)CC1 | – | – | – | – | – | –
